Measured values reported in PubChem BioAssay (NCI).
About 83,000 compounds went through this panel and 20% of them were active in at least one assay; those are over-represented in the sample as a whole.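 Single-dose data. Exposure time 48 hours. Values below 10 considered active.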 Activity calls are given as the source filed them.

Key:
Experiment in all cases: NCI-60 one-dose screen, 48 h (100 = growth as untreated, 0 = no growth, -100 = all killed)
Details in all cases: 10 µM unless noted
DU-145 prostate = system: DU-145 prostate
K-562 leukemia = system: K-562 leukemia
MALME-3M melanoma = system: MALME-3M melanoma
MDA-MB-231 breast = system: MDA-MB-231 breast
RXF 393 renal = system: RXF 393 renal
SF-268 CNS = system: SF-268 CNS
SF-295 CNS = system: SF-295 CNS
SF-539 CNS = system: SF-539 CNS
UACC-257 melanoma = system: UACC-257 melanoma
M14 melanoma = system: M14 melanoma

Measured: growth

ClC(Cl)c1nc(-c2ccccc2)nc2cc(-c3ccccc3)nn12
inactive: DU-145 prostate 32.4% | K-562 leukemia 36.9% | MALME-3M melanoma 93% | MDA-MB-231 breast 60% | RXF 393 renal 19.8% | SF-268 CNS 57.2% | SF-295 CNS 97.7% | SF-539 CNS 79% | UACC-257 melanoma 102%

C1=Cc2ccccc2N(c2nnc(-c3ccccc3)o2)c2ccccc21
inactive: DU-145 prostate 105% | K-562 leukemia 67.8% | MALME-3M melanoma 109% | MDA-MB-231 breast 85.5% | RXF 393 renal 91.1% | SF-268 CNS 91.7% | SF-295 CNS 92% | SF-539 CNS 103% | UACC-257 melanoma 111%

O=C(/C=C\c1cccc([N+](=O)[O-])c1)/C=C/c1cccc([N+](=O)[O-])c1
inactive: DU-145 prostate 93.1% | K-562 leukemia 70.5% | MALME-3M melanoma 110% | MDA-MB-231 breast 90.1% | RXF 393 renal 79.6% | SF-268 CNS 78.5% | SF-295 CNS 100% | SF-539 CNS 101% | UACC-257 melanoma 90.2%

N#C/C(=C1C=C/C(=N/O)C(Cl)=C/1)c1ccc(Cl)cc1
inactive: DU-145 prostate 35.5% | K-562 leukemia 42.6% | MALME-3M melanoma 112% | MDA-MB-231 breast 61.4% | RXF 393 renal 81.9% | SF-268 CNS 54.5% | SF-295 CNS 141% | SF-539 CNS 18.8% | UACC-257 melanoma 76.2%

COc1ccc(-c2nc3sccn3c2/C=C/C(=O)c2cc(F)cc(F)c2)cc1
inactive: DU-145 prostate 86.2% | K-562 leukemia 19.1% | MALME-3M melanoma 102% | MDA-MB-231 breast 62.6% | RXF 393 renal 54.4% | SF-268 CNS 81.8% | SF-295 CNS 116% | SF-539 CNS 92.8% | UACC-257 melanoma 101%

COc1cc(C2C3=C(COC3=O)Nc3cc4c(cc32)CCC4)cc2c1OCO2 (stereo unspecified)
active: DU-145 prostate -0.3% | SF-295 CNS 6.57%
inactive: K-562 leukemia 14.1% | MALME-3M melanoma 60% | MDA-MB-231 breast 20.8% | RXF 393 renal 30.4% | SF-268 CNS 27.9% | SF-539 CNS 10.2% | UACC-257 melanoma 73.1%

C/C(=N/NC(=S)Nc1ccccc1)c1nc2ccc(Cl)cc2[nH]1
active: DU-145 prostate -99.1% | K-562 leukemia -9.4% | MALME-3M melanoma -74% | MDA-MB-231 breast -21.4% | RXF 393 renal -91.5% | SF-268 CNS -89.6% | SF-295 CNS -58.6% | SF-539 CNS -72.1% | UACC-257 melanoma -94.9%

Cc1nn(-c2ccc(Cl)cc2)c2ncnc(N/N=C/c3cccc([N+](=O)[O-])c3)c12
inactive: DU-145 prostate 68.7% | K-562 leukemia 17.4% | MALME-3M melanoma 97.2% | MDA-MB-231 breast 102% | RXF 393 renal 110% | SF-268 CNS 58% | SF-295 CNS 101% | SF-539 CNS 106% | UACC-257 melanoma 103%

Cc1ccc(S(=O)(=O)n2cc(C(=O)C(=O)Nc3ccncc3)c3ccccc32)cc1
active: RXF 393 renal 9.66%
inactive: DU-145 prostate 22.4% | K-562 leukemia 23.8% | MALME-3M melanoma 48.4% | MDA-MB-231 breast 42.9% | SF-268 CNS 44.6% | SF-295 CNS 16.4% | SF-539 CNS 15% | UACC-257 melanoma 63.3% | M14 melanoma 18.1%

COc1ccc(C2NN=C3c4ccccc4CCC32)cc1 (stereo unspecified)
inactive: DU-145 prostate 98.8% | K-562 leukemia 10.2% | MALME-3M melanoma 25.4% | MDA-MB-231 breast 58.5% | RXF 393 renal 47% | SF-268 CNS 69.3% | SF-295 CNS 40.2% | SF-539 CNS 58% | UACC-257 melanoma 60.1%

CC(C)CSc1nc(NN)c(C#N)c(-c2ccccc2)n1
inactive: DU-145 prostate 103% | K-562 leukemia 94.5% | MALME-3M melanoma 118% | MDA-MB-231 breast 107% | RXF 393 renal 90.1% | SF-268 CNS 84.6% | SF-295 CNS 88.1% | SF-539 CNS 94.5% | UACC-257 melanoma 110% | M14 melanoma 107%

COc1cc(-c2nc(-c3nc4ccc(Cl)cc4[nH]3)cc3c2[nH]c2ccccc23)cc(OC)c1OC
active: MDA-MB-231 breast 4.62%
inactive: DU-145 prostate 86.8% | K-562 leukemia 54.1% | MALME-3M melanoma 92.7% | RXF 393 renal 63.5% | SF-268 CNS 68% | SF-295 CNS 61.3% | SF-539 CNS 67.3% | UACC-257 melanoma 100%

COc1ccc(C(=O)N2NC(=O)/C(=C/c3ccc(F)cc3)N=C2c2ccccc2)cc1
inactive: DU-145 prostate 113% | K-562 leukemia 94.4% | MALME-3M melanoma 91.4% | MDA-MB-231 breast 88.1% | RXF 393 renal 94.5% | SF-268 CNS 105% | SF-295 CNS 80.4% | SF-539 CNS 97% | UACC-257 melanoma 99.3%

COc1ccc(C(=O)N2NC(=O)/C(=C/c3cn(-c4ccccc4)nc3-c3ccccc3)N=C2c2ccccc2)cc1
inactive: DU-145 prostate 108% | K-562 leukemia 105% | MALME-3M melanoma 105% | MDA-MB-231 breast 93.8% | RXF 393 renal 104% | SF-268 CNS 98.2% | SF-295 CNS 86.9% | SF-539 CNS 115% | UACC-257 melanoma 95% | M14 melanoma 110%

Cc1ccc(Nc2nnc(-c3ccc(Cl)cc3)o2)c(C)c1
inactive: DU-145 prostate 93.5% | K-562 leukemia 24.8% | MALME-3M melanoma 62.1% | MDA-MB-231 breast 76.3% | RXF 393 renal 93.8% | SF-268 CNS 90.3% | SF-295 CNS 80.7% | SF-539 CNS 79% | UACC-257 melanoma 87.8% | M14 melanoma 57.6%

Cn1cc(-c2cnc3ccc(NC(=O)Nc4ccc(F)c(Br)c4)cc3n2)cn1
inactive: DU-145 prostate 39.4% | K-562 leukemia 11.2% | MALME-3M melanoma 35.9% | MDA-MB-231 breast 23.4% | SF-268 CNS 49.6% | SF-539 CNS 52.9% | UACC-257 melanoma 47.6%
active: RXF 393 renal -22.3% | SF-295 CNS -3.9% | M14 melanoma 4.13%

CCCCCCN1CSC(=S)N(CCCCCC)C1
inactive: DU-145 prostate 113% | K-562 leukemia 110% | MALME-3M melanoma 95.2% | MDA-MB-231 breast 97.4% | RXF 393 renal 106% | SF-268 CNS 104% | SF-295 CNS 98.2% | SF-539 CNS 102% | UACC-257 melanoma 104%

CCCCCCCCCCCCNC(=O)[C@H]1CSC(c2cc(Br)cs2)N1 (stereo partly specified)
active: DU-145 prostate -48.2% | K-562 leukemia -47.2% | MDA-MB-231 breast -77.9% | RXF 393 renal -60% | SF-268 CNS -72.4% | SF-539 CNS -66.3% | UACC-257 melanoma -22.3% | M14 melanoma -83.5%
inactive: MALME-3M melanoma 13.1% | SF-295 CNS 36%

Nc1nc(Nc2cc(Cl)cc(Cl)c2)nn1S(=O)(=O)c1ccc2ccccc2c1
inactive: DU-145 prostate 47.7% | K-562 leukemia 41.5% | MALME-3M melanoma 63% | MDA-MB-231 breast 35.3% | RXF 393 renal 30.6% | SF-268 CNS 52.4% | SF-295 CNS 93.6% | SF-539 CNS 83.5% | UACC-257 melanoma 83.3% | M14 melanoma 78.4%

O=c1[nH]c(Nc2ccc(S(=O)(=O)O)cc2)nc2nc(Nc3ccc(NC(=S)Nc4ccccc4)cc3)nc(-c3ccc(O)cc3O)c12
inactive: DU-145 prostate 133% | K-562 leukemia 101% | MALME-3M melanoma 98.8% | MDA-MB-231 breast 90.5% | RXF 393 renal 115% | SF-268 CNS 104% | SF-295 CNS 121% | SF-539 CNS 189% | UACC-257 melanoma 139%

O=C1Nc2ccc(Cl)cc2C12Nc1cc(Cl)ccc1S2 (stereo unspecified)
active: RXF 393 renal -8.23%
inactive: DU-145 prostate 96.5% | K-562 leukemia 39.2% | MALME-3M melanoma 74.2% | MDA-MB-231 breast 83.2% | SF-268 CNS 88.3% | SF-295 CNS 106% | SF-539 CNS 87.9% | UACC-257 melanoma 129% | M14 melanoma 93.9%

CNc1ccc(Br)c2c1C(=O)c1ccccc1C2=O
inactive: DU-145 prostate 121% | K-562 leukemia 94.9% | MALME-3M melanoma 117% | MDA-MB-231 breast 103% | RXF 393 renal 122% | SF-268 CNS 115% | SF-295 CNS 110% | SF-539 CNS 103% | UACC-257 melanoma 121% | M14 melanoma 118%

OCc1ncc(-c2ccccc2)s1
inactive: DU-145 prostate 107% | K-562 leukemia 93.2% | MALME-3M melanoma 94.2% | MDA-MB-231 breast 113% | RXF 393 renal 122% | SF-268 CNS 99.8% | SF-295 CNS 106% | SF-539 CNS 98.1% | UACC-257 melanoma 105% | M14 melanoma 93.9%

COc1ccc(OC)c(/C=C2\Oc3cc(OCCCN4CCCC4)ccc3C2=O)c1
active: K-562 leukemia -5.23% | M14 melanoma -2.52%
inactive: DU-145 prostate 79.6% | MALME-3M melanoma 104% | MDA-MB-231 breast 68.8% | RXF 393 renal 73.4% | SF-268 CNS 79.8% | SF-295 CNS 97.4% | SF-539 CNS 46% | UACC-257 melanoma 40.5%

Cc1cc(N/N=C/c2nc(-c3ccccc3)oc2C)c2cc(Br)ccc2n1
inactive: DU-145 prostate 91.3% | K-562 leukemia 21.9% | MALME-3M melanoma 95.2% | MDA-MB-231 breast 53.5% | RXF 393 renal 102% | SF-268 CNS 95% | SF-295 CNS 95% | SF-539 CNS 75.2% | UACC-257 melanoma 102% | M14 melanoma 91.6%

COC(=O)C(Sc1ccc(Cl)cc1)C1SC(=S)N(Cc2ccccc2)C1=O (stereo unspecified)
inactive: DU-145 prostate 102% | K-562 leukemia 44% | MALME-3M melanoma 98.9% | MDA-MB-231 breast 98.9% | RXF 393 renal 106% | SF-268 CNS 87.7% | SF-295 CNS 75.6% | SF-539 CNS 109% | UACC-257 melanoma 92.2% | M14 melanoma 100%

O=C(Oc1ccccc1[N+](=O)[O-])C1CCCN1C(=O)OCc1ccccc1 (stereo unspecified)
inactive: DU-145 prostate 111% | K-562 leukemia 94.6% | MALME-3M melanoma 112% | MDA-MB-231 breast 103% | RXF 393 renal 96% | SF-268 CNS 108% | SF-295 CNS 117% | SF-539 CNS 97.2% | UACC-257 melanoma 94.2%

FC(F)(F)c1cccc(-c2cn3c(ccc4ccccc43)n2)c1
inactive: DU-145 prostate 106% | K-562 leukemia 86.5% | MALME-3M melanoma 102% | MDA-MB-231 breast 79.2% | RXF 393 renal 115% | SF-268 CNS 98.7% | SF-295 CNS 88.5% | SF-539 CNS 99.5% | UACC-257 melanoma 114% | M14 melanoma 95.4%
